Experimental data reported in PubChem BioAssay AID1421 (Emory University Molecular Libraries Screening Center, 2008).
About 140 (11%) of roughly 1,300 compounds were called active. How the calls were made is not given here. Not all results are given here. Measured potencies and affinities stand elsewhere.

Biological target: Prostaglandin E2 receptor EP2 subtype (Homo sapiens) (UniProt P43116)
Assay: EP2 receptor modulators, dose response, cell-based, human EP2, PGE2 EC50 shift (AID 1421)
Conditions: EP2-expressing cells, PGE2 EC50 shift by compound; at 20 µM

Prostaglandin E2 receptor EP2 subtype (Homo sapiens), sequence (P43116 whole entry, looked up): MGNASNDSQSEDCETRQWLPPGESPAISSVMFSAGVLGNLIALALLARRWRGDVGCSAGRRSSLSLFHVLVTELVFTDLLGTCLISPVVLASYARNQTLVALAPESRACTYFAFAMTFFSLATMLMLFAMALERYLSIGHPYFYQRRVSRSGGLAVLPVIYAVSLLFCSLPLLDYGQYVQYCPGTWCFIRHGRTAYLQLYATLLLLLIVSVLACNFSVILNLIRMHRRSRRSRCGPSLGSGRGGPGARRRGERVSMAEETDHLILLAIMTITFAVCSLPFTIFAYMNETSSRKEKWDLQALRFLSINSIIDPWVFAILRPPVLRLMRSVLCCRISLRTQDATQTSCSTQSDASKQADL

PGE2 EC50 with compound, inactive:
CCc1ccccc1NC(=O)/C(=C/c1ccco1)c1ccccc1 0.16 nM, Cc1ccccc1NC(=O)/C(=C/c1ccccc1)c1ccccc1 0.24 nM, O=C(O)COc1cccc(NC(=O)c2ccccc2)c1 1.05 nM, Nc1c(C(=O)NCc2ccco2)c2nc3ccccc3nc2n1CCc1ccccc1 1.38 nM, Nc1c(C(=O)NCc2ccccc2)c2nc3ccccc3nc2n1CCCN1CCOCC1 0.76 nM, CCOC(=O)c1c(NC(=O)CN2CCCCC2)sc2c1CCN(C(=O)OCC)C2 0.83 nM, CCOC(=O)c1c(NC(=O)c2cccnc2)sc(C)c1C 0.31 nM, CCCCNCC(=O)Nc1sc(C)c(C)c1C(=O)OCC 0.33 nM, CCOC(=O)c1c(NC(=O)c2ccoc2C)sc(C(=O)N(C)C)c1C 0.6 nM, Cc1ccccc1-n1c(=O)[nH]c(=O)c2c(N)c(C(=O)c3ccc(Cl)cc3)sc21 0.74 nM, S=c1[nH]nc(-c2ccco2)n1/N=C/c1ccc(Cl)cc1Cl 2.86 nM, CCOP(=O)(c1ccccc1)c1nc(-c2ccccc2C)oc1N1CCCCC1 (centres undefined) 0.42 nM, CSc1nc(Sc2ccccc2)c2ccccc2n1 0.21 nM, C=CCSc1nc2ccccc2c(=O)n1Cc1ccccc1 0.31 nM, C=CCSc1nc2ccccc2n1S(=O)(=O)c1ccc(C)cc1 0.5 nM, CCCC1=C(C(=O)OCC)C(c2cccs2)C(C#N)=C(N)O1 (centres undefined) 0.32 nM, CCCCCCn1c(COc2ccccc2F)nnc1SCC(=O)N1c2ccccc2NC(=O)C1(C)C 0.69 nM, COc1ccc(-n2c(COc3cccc4ccccc34)nnc2SCC(=O)NCc2ccco2)cc1 0.72 nM, CCOC(=O)c1sc2nc(C)nc(N3CCN(c4ncccn4)CC3)c2c1C 0.7 nM, Cc1ccc(C(Sc2ccccc2)C(Cn2cncn2)C(=O)c2ccccc2)cc1 (centres undefined) 0.38 nM, Cc1ccc(-c2nc(P(=O)(c3ccccc3)c3ccccc3)c(N3CCOCC3)o2)cc1 0.39 nM, Clc1ccc(-c2ccc(/C=N/Nc3cc(N4CCOCC4)nc(N4CCOCC4)n3)o2)cc1 0.09 nM, CC(C)c1ccc(/C=N/Nc2cc(N3CCOCC3)nc(N3CCOCC3)n2)cc1 0.21 nM, Cc1ccc(-c2cc3ccccc3nc2N2CCOCC2)cc1 0.38 nM, Cc1cccc(Oc2sc(C(=O)c3ccccc3)c(N)c2C#N)c1 0.48 nM, C[C@H](C(=O)c1ccccc1)[C@@H](c1ccccc1)N1CCOCC1 0.33 nM, Cc1ccc2[nH]c3c(=S)nc[nH]c3c2c1 10.1 nM, CN(C)c1nc(-c2ccccc2)c2cnn(Cc3ccccc3)c2n1 0.17 nM, Cc1cccc(CSc2ncnc3ccccc23)c1 0.37 nM, CC1(c2ccccc2)CC(C)(C)N(C(=O)C2CCCO2)c2ccccc21 (centres undefined) 0.39 nM, CCc1ccc2[nH]c(=O)c(CN(Cc3nnnn3C3CCCC3)C3CCCCC3)cc2c1 0.64 nM, O=C(Nc1ccccc1Oc1ccccc1)c1ccc(Br)o1 0.3 nM, O=C(Nc1ccccc1-c1nc2ccccc2s1)c1ccc(Br)o1 0.41 nM, CCOC(=O)c1cnc2ccc(OCC)cc2c1N(C)Cc1ccccc1 0.07 nM, CCCCOc1ccccc1Cn1c(=O)oc2ccccc21 0.29 nM, CCCOc1ccccc1Cn1c(=O)oc2ccc(C)cc21 0.27 nM, CC(C)NC(=S)N/N=C1\CCCCC1C1CCCCC1 (centres undefined) 0.74 nM, CCN(c1cccc(C)c1)S(=O)(=O)c1ccc2c3c(cccc13)C(=O)N2 0.94 nM, C#CCn1c(S(=O)(=O)Cc2ccc(F)cc2)nc(-c2ccccc2)c1-c1ccccc1 0.37 nM, O=C1COc2ccccc2N1Cc1ccccc1Cl 0.31 nM, CC1(C)OC(c2ccccc2)=C/C(=C/C=Nc2ccccc2)O1 0.33 nM, CCSC1=N/C(=C\c2ccccc2)C(=O)N1c1ccc(OC)cc1 0.92 nM, CC(=O)c1cc(C#N)c(SCc2ccccc2)nc1C 0.51 nM, CCOc1ccc2cc(C#N)c(SCC(=O)NC(C)CC)nc2c1 (centres undefined) 0.8 nM, O=C(O)c1oc(C(=O)O)c(C(=O)O)c1C(=O)O 0.58 nM, C1=C(c2ccccc2)Nc2ccccc2N=C1c1ccccc1 0.4 nM, CSc1nnc(-c2ccc(F)cc2)o1 1.06 nM, CCOC(=O)CSc1nc(-c2ccccc2)nc2ccccc12 0.26 nM, COC(=O)CSc1nc(-c2ccccc2)nc2ccccc12 0.22 nM, C=CCn1c(=O)c2c3c(sc2n2c(Nc4ccc(OC)cc4)nnc12)CCCC3 0.74 nM, CCC(Sc1nc(-c2ccccc2)c(C#N)c(=O)[nH]1)C(=O)Nc1cc(C)on1 (centres undefined) 3.58 nM, Cc1cc2cc(CN(Cc3nnnn3C3CCCCC3)CC3CCCO3)c(=O)[nH]c2cc1C (centres undefined) 0.34 nM, Cc1ccccc1C(=O)Nc1ccccc1Sc1ccccc1 0.45 nM, O=C(Cc1ccc(F)cc1)Nc1ccccc1Sc1ccccc1 0.23 nM, COCCCN(C(=O)c1ccco1)c1nc(-c2cc(OC)ccc2OC)cs1 0.27 nM, CCCCc1nc2sc3c(SCC(=O)NCc4ccco4)ncnc3c2c2c1CCC2 0.59 nM, CCN(CC)C(=O)CN(c1cc2c(cc1OC)oc1ccccc12)S(=O)(=O)c1ccc(C)cc1 0.39 nM, Cc1cc2ccccc2nc1SCC(=O)NC1CCCCC1 1.22 nM, COc1ccc(-c2nc3c(c(=O)[nH]c(=O)n3Cc3ccccc3)n2Cc2ccccc2)cc1 0.28 nM, COc1ccc(-c2nc3ccccc3n2Cc2ccccc2)cc1 0.33 nM, Cc1ccc(S(=O)(=O)Nc2ccc(Cl)cc2C(=O)c2ccc(F)cc2)cc1 1 nM, O=C(/C(=C/O)N=Nc1ccccc1)c1ccc(Cl)cc1 7.05 nM, O=C(c1ccco1)N(CCC(c1ccccc1)c1ccco1)Cc1ccc(F)cc1 (centres undefined) 0.84 nM, Cc1ccc(S(=O)(=O)NCC(=O)N(c2ccccc2)C(C(=O)NCc2ccccc2)c2ccco2)cc1 (centres undefined) 0.62 nM, N#CCCSc1ncnc2c1oc1ccccc12 2.48 nM, CCOC(=O)CC(=O)CSc1ncnc2c1oc1ccccc12 2.96 nM, Cc1cc(=O)oc(C)c1C(=O)OC(C(=O)c1ccccc1)c1ccccc1 (centres undefined) 0.26 nM, Cc1noc(C)c1COC(=O)C(c1ccccc1)c1ccccc1 0.31 nM, COc1ccc2cc(CN(Cc3ccco3)C(c3nnnn3C3CCCCC3)C(C)C)c(=O)[nH]c2c1 (centres undefined) 0.82 nM, COc1ccc2cc3c(N)nn(C(=O)C4CCC(C(C)(C)C)CC4)c3nc2c1 (centres undefined) 0.34 nM, CCc1nnc2n1N=C(c1ccc(-c3cc(Cl)ccc3Cl)o1)CS2 0.42 nM, CCOC(=O)c1c(C=O)c(C)n(Cc2ccccc2Cl)c1C 0.46 nM, CCOC(=O)c1c(C=O)c(C)n(Cc2ccc(C)cc2)c1C 0.36 nM, Cc1cccc(NC(=O)CSc2ncnc3c2oc2ccccc23)c1 8.27 nM, Cc1nc(SCCC(=O)O)c2ccccc2n1 15.1 nM, COc1cc(/C=C/c2ccc3cccc([N+](=O)[O-])c3n2)ccc1OCC(=O)O 4.66 nM, COC(=O)C1C(c2ccccc2)C(C(=O)OCc2ccco2)C1c1ccccc1 (centres undefined) 0.38 nM, CSc1nc(Oc2ccc(F)cc2)c2ccccc2n1 0.42 nM, Fc1ccc(Sc2nc(-c3ccccc3)nnc2C(F)(F)F)cc1 1.16 nM, Cc1ccc(S(=O)(=O)c2c(C)cc(C)nc2N2CCCCC2)cc1 0.31 nM, CC1=C/C(=C(/c2ccc(O)c(C)c2)c2ccccc2C(=O)O)C=CC1=O 0.75 nM, CCOC(=O)c1c(CC(C)C)csc1N 0.39 nM, Cc1cc(Br)c2nc3c(c(C(=O)O)c2c1)CCCCC3 11.9 nM, CS(=O)(=O)N(Cc1ccccc1)c1ccccc1C(=O)Nc1ccccc1C(=O)NCc1ccco1 56.6 nM, CCOc1ccccc1C(=O)Nc1ccccc1-c1ccccc1 0.2 nM, O=C(N/N=C/c1ccc[nH]1)c1ccccc1OCc1ccccc1Cl 0.27 nM, O=C(O)NCc1ccccc1 (tested in a mixture with another compound) 0.49 nM, CCc1cc2cc(C)cc(C)c2nc1SCC(=O)N1CCCC1 0.43 nM, CCOC(=O)Cn1c(=S)[nH]c2c(oc3ccc(Cl)cc32)c1=O 6.72 nM, CCOc1ccc(OCC)c(NC(=O)CN2CCN(c3ccc(C)cc3C)CC2)c1 0.77 nM, C=CCCC1(C)C(=O)N(c2ccccc2)c2ccccc21 (centres undefined) 0.41 nM, CC1Cc2ccccc2N1CC(=O)NC(c1ccccc1)c1ccccc1 (centres undefined) 0.52 nM, CCOc1cccc(CNc2ccc(O)cc2)c1OCc1ccc(Cl)cc1 0.78 nM, Cc1cc(C)n(CCOc2ccc(Cl)cc2Cl)n1 0.34 nM
